Screen size: about 420,000 compounds; about 64,000 (15%) were called active. About 27% were inconclusive and are not listed. Calls come from the whole dose curve; as a rule, active = well fitted inhibition curve with a large enough effect; inconclusive = small, poorly fitted or top-dose-only effect; inactive = flat fitted curve, though single readings scatter. A selection follows.
Assay: qHTS for Inhibitors of human tyrosyl-DNA phosphodiesterase 1 (TDP1): qHTS in cells in absence of CPT; note: nearly all actives have a fitted effect of over 55% in size
Conditions: DT40 Tdp1-/- hTDP1 cells, no CPT, ATP luminescence, 48 h; activity change, negative = growth inhibition: at 46.2 µM (top of the series)
In short: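 Growth kinetics read by CellTiter-Glo luminescence after ≥48 hr at 37 °C. Cells: DT40 Tdp1-/- stably carrying human TDP1, 400 per well, compound exposure in the absence of CPT (DMSO vehicle).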
% is set by controls: 0 for no effect and ±100 for the full control effect; potency is the fitted concentration of half-maximal effect.

Structure (SMILES) | activity change, negative = growth inhibition | Potency
O=C(CCC(=O)OCc1ccc(Cl)cc1)Nc1ccccc1 | -0.379% (inactive) | –
CC1C(C)N(C(=O)CCl)c2ccccc2N1C(=O)CCl (configuration not stated) | – | 0.58 µM (active)
O=C(O)c1ccccc1C(=O)Nc1ccccc1[N+](=O)[O-] | -0.699% (inactive) | –
COC(=O)/C(NC(C)=O)=C(\C)c1ccc(Cl)cc1 | -13.3% (inactive) | –
O=C(OCc1cc(Cl)ccc1OC(F)F)c1cccnc1 | -12.6% (inactive) | –
COc1cccc(CN(C)C(=O)CC[C@H]2O[C@@H](n3cnc4c(NC(=O)c5ccccc5)ncnc43)[C@H](O)[C@@H]2O)c1 | -11.4% (inactive) | –
O=C(NN1C(=O)C2C3C=CC(O3)C2C1=O)c1ccncc1 (configuration not stated) | 3.7% (inactive) | –
CC(=O)c1c(C)[nH]c(C(=O)NCc2ccc(C)cc2)c1C | -28.4% (inactive) | –
CC(=O)c1ccc(S(=O)(=O)NCc2nnnn2-c2ccccc2)cc1 | -10.6% (inactive) | –
Cc1ccc(C(=O)Nc2cccc3ncccc23)cc1[N+](=O)[O-] | -9.15% (inactive) | –
COc1ccc(N2CCN(C(=O)C3CCN(C(=O)c4ccccc4Cl)CC3)CC2)cc1 | -22.1% (inactive) | –
Cc1ccc(CNC(=O)C2CC(=O)N(C3CCCCCCC3)C2)cc1 (configuration not stated) | -3.8% (inactive) | –
O=c1c2c3c(sc2n(CCN2CCCC2)c(=O)n1Cc1ccccc1)CCCCC3 | – | 11.6 µM (active)
COc1ccc(NC(=O)C2COc3ccccc3O2)cc1 (configuration not stated) | -5.89% (inactive) | –
CC1(C)CN(CCc2ccccc2)C(=O)[C@H]1CC(=O)Nc1ccc(Br)cc1 | -22% (inactive) | –
O=S1(=O)CCN(Cc2ccccc2Cl)CC1 | 3.47% (inactive) | –
NS(=O)(=O)c1ccc(NS(=O)(=O)/C=C/c2ccccc2)cc1 | -16.4% (inactive) | –
COc1ccc(OCCCC(=O)NCCc2ccccc2)cc1 | -0.81% (inactive) | –
CC(=O)NC(Cc1ccc(F)c(F)c1)C(=O)NC1CCN(C(=O)c2ccc(C)cc2)CC1 (configuration not stated) | -5.08% (inactive) | –
Cc1nc(COc2cccc(Cl)c2)sc1C(=O)/C=C/N(C)C | -10.1% (inactive) | –
CSc1nc2nc(-c3cccc(C(F)(F)F)c3)ccn2n1 | -24.8% (inactive) | –
COC(=O)C1=C(C(=O)OC)[C@@H]2N(Cc3ccccc3)c3ccccc3[C@@]23C[C@@H](C(=O)OC)N(S(=O)(=O)c2ccc(C(F)(F)F)cc2)C3=N1 | -22.1% (inactive) | –
COc1cc2c(cc1OC)C(c1ccccc1Br)NC(=O)C2 (configuration not stated) | 7.95% (inactive) | –

Structure (SMILES) | activity change, negative = growth inhibition | Potency
O=C(O)c1ccn(COc2ccc(Br)cc2)n1 | -11.4% (inactive) | –
Cc1ccc(S(=O)(=O)N2CC(O)C[C@H]2C(=O)OCC(=O)Nc2ccc(N3CCOCC3)cc2)cc1C (some centres not stated) | 14.4% (inactive) | –
O=C(NCc1ccc(F)cc1F)[C@@H]1CCCN1C(=O)[C@@H]1CCCN1C(=O)c1cccc(Cl)c1 | -41.3% (inactive) | –
COc1cccc(Cn2c(SCc3ccc(C(=O)N4CCCCC4)cc3)nc3ccncc32)c1 | – | 20.6 µM (active)
COc1ccc(Cl)cc1NC(=O)CSc1nc(=O)[nH]c2c1CCCC2 | -57.5% (inactive) | –
COc1ccc(S(=O)(=O)N2CCN(CC(=O)NCC3(N4CCOCC4)CCCCC3)CC2)cc1 | -5.53% (inactive) | –
COC(CCN(C)C)(c1ccccc1)c1ccccc1 | -6.55% (inactive) | –
COc1ccc(-n2c(CNC(=O)c3cc(C(F)(F)F)ccc3Cl)nnc2SC)cc1 | -15.9% (inactive) | –
CCCN=C1N(C)C[C@@H]2[C@@H]3C(=O)N(Cc4ccccc4)C(=O)[C@@H]3[C@](C)(C(=O)OC)N12 | 2.25% (inactive) | –
COc1ccc(S(=O)(=O)N(C)CC(=O)N2CCCC2)cc1Cl | -25.7% (inactive) | –
CCOc1ccc(-c2nonc2NC(=O)c2oc3ccc(CC)cc3c2C)cc1 | – | 20.6 µM (active)
CCCn1nc(C(=O)NNC(=O)CCOc2ccccc2OCC)c2ccccc2c1=O | -17.3% (inactive) | –
CC(NC(=O)COc1cccnc1[N+](=O)[O-])c1ccc(Cl)cc1Cl (configuration not stated) | -2.29% (inactive) | –
CC(=O)c1ccc(NC(=O)c2ccc(-n3cncn3)c([N+](=O)[O-])c2)cc1 | -26.5% (inactive) | –
COc1ccc(C2=NS(=O)(=O)N(C)C(C(=O)NC(C)c3ccccc3)=C2)cc1 (configuration not stated) | -30.1% (inactive) | –
O=C(NC1CC2CCCC(C1)N2C(=O)N1CCCCC1)C1CCCCC1 (configuration not stated) | -8.22% (inactive) | –
O=C(CCCn1c(=O)c2sccc2n(CC(=O)NCC2CCCO2)c1=O)NCc1ccco1 (configuration not stated) | -2.99% (inactive) | –
CC1CCCCN1S(=O)(=O)CCNC(=O)c1ccccc1 (configuration not stated) | -11.4% (inactive) | –
CC(=O)Nc1cc(-c2ccccc2F)cn2c(-c3cccc(C(F)(F)F)c3)cnc12 | – | 0.326 µM (active)
O=C(c1ccccc1-c1ccccc1)N1CCOCC1 | -4.8% (inactive) | –
CC(=O)N1CCN(c2cccc(C)c2C)CC1 | -2.67% (inactive) | –
O=C(CNCCC1=CCCCC1)Nc1ccccc1N1CCCCCC1 | – | 23.1 µM (active)
O=C(NCc1ccccc1)C1=C[C@@H](C2CCCCC2)C[C@@H](OCc2ccc(CO)cc2)O1 | – | 16.4 µM (active)

Structure (SMILES) | activity change, negative = growth inhibition | Potency
CCOCCCNC(=O)c1c[nH]c2cc(C)ccc2c1=O | -26.3% (inactive) | –
CN(C(=O)c1ccccc1)c1nccnc1C#N | -11.8% (inactive) | –
COc1ccc(CNC(=O)CN2C(=O)c3ccccc3S2(=O)=O)cc1 | -24.4% (inactive) | –
CCn1c(CSc2ncccn2)nnc1SCC(=O)N1c2ccccc2CC1C (configuration not stated) | -7.77% (inactive) | –
COc1ccc(N2CC(NS(=O)(=O)c3ccc4ccccc4c3)CC2=O)cc1 (configuration not stated) | – | 23.1 µM (active)
C[C@H](NC(=O)CC[C@H]1O[C@@H](n2ccc(=O)[nH]c2=O)[C@H](O)[C@@H]1O)c1cccc2ccccc12 | 0.78% (inactive) | –
CC(C)CC(=O)N1CCN(Cc2ccccc2Br)CC1 | -0.0212% (inactive) | –
CC(C)c1ccc(NC(=S)NC2CC3C=CC2C3)cc1 (configuration not stated) | – | 29.1 µM (active)
CN(C)c1ccc(S(=O)(=O)NCC(=O)NCC2CCCCC2)cc1[N+](=O)[O-] | 0.804% (inactive) | –
O=C1NC[C@@H](CCCCN2CCN(CCc3ccc(O)cc3)C(=O)C2=O)N(CC2CCCCC2)C1=O | -13.4% (inactive) | –
CCCCc1nnc(NC(=O)CSc2nc(N)cc(=O)[nH]2)s1 | -5.73% (inactive) | –
COc1cc(/C=C(/NC(=O)c2ccccc2)C(=O)Nc2cccc(O)c2)c([N+](=O)[O-])cc1OC | 5.97% (inactive) | –
CC1(C)CC(CC(=O)O)C(=O)O1 (configuration not stated) | -5.69% (inactive) | –
CCOC(=O)CN1C(C(=O)c2ccccc2)=C(OC(=O)C(C)(C)C)c2ccccc2S1(=O)=O | – | 14.6 µM (active)
COc1ccc(/C=C(\NC(=O)c2ccc(OCC(C)C)cc2)C(=O)OCc2ccco2)cc1 | – | 16.4 µM (active)
Cc1ccc(C)c(CN2C(=O)c3ccccc3S(=O)c3ccc(C(=O)N4CCOCC4)cc32)c1 (configuration not stated) | -28.2% (inactive) | –
O=C1CCC(CCC(=O)N2CCCC(C(=O)c3ccc(Cl)cc3)C2)=NN1 (configuration not stated) | -5.18% (inactive) | –
CCCCCC1CCC(c2nnc(SCC(C)=O)o2)CC1 (configuration not stated) | -4.37% (inactive) | –
COC1=CCC2([N+](=O)[O-])CN(CC(=O)O)CC1([N+](=O)[O-])C2 (configuration not stated) | -1.54% (inactive) | –
CCN(CC)C(=O)CSc1nnc(C2CCCCC2)o1 | 0.286% (inactive) | –
CCN(CC)CCN1C(=O)C2C(C(=O)Nc3ccc(Br)cc3)C3C=CC2(O3)C1C(=O)NC1CCCCC1 (configuration not stated) | 4.87% (inactive) | –

Source: PubChem BioAssay AID686978 (National Center for Advancing Translational Sciences (NCATS), 2013)
